High-throughput results as filed in PubChem.
The list is not random: actives were taken first. Their share in the collection is about 12%.
Sfp inh = Sfp phosphopantetheinyl transferase inhibition. Potency, µM, inactives show largest response in the series, negative = inhibition, usual class: inhibitors. 3.5% of 310,000 active. AID 1490. Biochemical Sfp PPTase activity, qHTS. Q9F4F7;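 also: the enzyme is Sfp with the accession as filed and its product quenches rhodamine fluorescence; 0% = enzyme reaction without inhibitor and -100% = no enzyme wells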
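Fluorescence-quenching assay with 15 nM Sfp, 5 uM rhodamine-CoA and 12.5 uM BHQ-2-labelled ybbR peptide in pH 7.6 Hepes/MgCl2 buffer. Enzyme was pre-incubated with compound for 15 min at room temperature. Rate was taken from the 30-min fluorescence change (525/598 nm).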
PLK1 PBD block = inhibitors of human PLK1 polo-box domain binding; Potency, µM, inactives show max response, negative = inhibition, most hits filed as inhibitors; AID 720504; P53350; Plk1 PBD binding of FITC phosphopeptide, fluorescence polarization; 2.8% of 360,000 active; also: series mostly up to about 57 µM; nearly all actives have a fitted effect of over 65% in size
Target sequence (P53350 whole entry, looked up, the tested form may be a part): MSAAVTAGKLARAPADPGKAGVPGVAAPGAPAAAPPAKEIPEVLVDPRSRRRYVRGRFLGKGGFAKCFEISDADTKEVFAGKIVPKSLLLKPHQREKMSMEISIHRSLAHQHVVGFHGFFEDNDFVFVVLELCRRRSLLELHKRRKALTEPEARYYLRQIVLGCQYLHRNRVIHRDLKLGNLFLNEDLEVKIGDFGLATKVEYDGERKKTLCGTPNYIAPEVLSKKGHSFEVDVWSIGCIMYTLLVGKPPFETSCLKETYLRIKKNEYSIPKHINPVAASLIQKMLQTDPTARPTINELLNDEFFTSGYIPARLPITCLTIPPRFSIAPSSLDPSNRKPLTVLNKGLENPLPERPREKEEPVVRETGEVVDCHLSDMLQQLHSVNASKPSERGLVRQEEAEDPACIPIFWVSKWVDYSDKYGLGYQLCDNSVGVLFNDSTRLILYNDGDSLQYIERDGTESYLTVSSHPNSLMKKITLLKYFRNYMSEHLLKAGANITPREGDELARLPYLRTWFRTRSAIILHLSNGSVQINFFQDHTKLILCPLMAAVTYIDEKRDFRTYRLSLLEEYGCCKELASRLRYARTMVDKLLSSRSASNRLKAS
ALDH1A1 inh = ALDH1A1 (human) enzyme inhibition. Purified ALDH1A1, NADH fluorescence, propionaldehyde substrate. 7.3% of 220,000 active. Potency, µM (series often up to 75.3 µM), for the others: top-dose activity, negative = inhibition, usual class: inhibitors. AID 1030; active = well fitted inhibition curve with a large enough effect, not every such curve was filed as active; inconclusive = small, poorly fitted or top-dose-only effect, or another doubt; inactive = no such curve, though single readings can be large or run the other way;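 also: plate controls were no enzyme wells and a reference inhibitor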
RORg inh = ROR gamma (mouse) transcription inhibition | Drosophila S2 Gal4-RORgamma UAS-luciferase reporter, 20 h | Potency, µM (doses to about 53.6 µM), for the others: at the highest dose activity change, negative = inhibition, actives largely listed as inhibitors | 5.4% of 310,000 active; also: nearly all actives have a fitted effect of over 60% in size
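Drosophila Schneider cells stably carrying a metallothionein-driven Gal4 DBD–ROR gamma fusion and a UAS-Photinus luciferase reporter were exposed to compound for 1 hr, then induced with copper sulfate (700 uM final) for 20 hr at ambient temperature before luminescence reading.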
VP16 counter = inhibits Gal4-VP16 luciferase reporter, ROR gamma counter-screen | 3.5% of 310,000 active | Potency, µM (series often up to 53.6 µM), for inactives: at the top dose activity, negative = inhibition, most hits filed as inhibitors | Drosophila S2 Gal4-VP16 UAS-luciferase, luminescence, 20 h;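 also: Gal4-VP16 expression switched on by copper sulfate through the metallothionein promoter; nearly all actives have a fitted effect of over 50% in size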
* hit, by the source's call; ? = inconclusive; . = not tested or not shown; [ ] = another dose, or the depositor's remark. Unless noted, calls follow the shape of the dose curve; as a rule, active = well fitted curve in the direction sought with a large enough effect; inconclusive = small, poorly fitted or top-dose-only effect, or another doubt; inactive = no such curve, though single readings can be large; an effect the other way counts as inactive or inconclusive. Unless noted, % is scaled to controls: 0 for no effect and ±100 for the full control effect; potency is read from the fitted curve at half-maximal effect.

SMILES	Sfp inh	PLK1 PBD block	ALDH1A1 inh	RORg inh	VP16 counter
COC(=O)C1=C(C)N(Cc2ccccc2)C(=O)N[C@@H]1c1ccccc1	?	.	2.0%	-5.5%	3.0%
NC(Cc1ccc(O)c([N+](=O)[O-])c1)C(=O)O (stereo not given)	?	-4.8%	-9.4%	-2.2%[10 µM]	-18.9%
S=c1[nH]nc(COc2ccccc2)n1/N=C/c1ccc(Cl)c(Cl)c1	56.2µM*	16.8µM*	.	?	-17.0%
NNC(=O)c1ccc[n+](CCc2ccccc2)c1	.	.	0.7%[13.5 µM]	.	.
O=c1c2cc(Cl)ccc2[nH]c(=S)n1Cc1ccco1	-23.6%	?	11.2µM*	2.24µM*	5.62µM*
Cc1c(C(=O)NCc2ccc3c(c2)OCO3)sc(=O)n1Cc1cccc(F)c1	.	2.9%	.	.	.
Oc1cccc(C=NNc2ccccn2)c1	.	-3.8%	.	.	.
COc1cccc(CNC(=O)CCCCCn2c(=S)[nH]c3ccc(N4CCOCC4)cc3c2=O)c1	79.4µM*	.	-10.7%	-12.7%	-18.1%
C/C(N)=C(/C#N)C(=O)CSc1nc2ccccc2[nH]1	2.5%	-9.2%	13.0%	39.2%	10.9%
CC(Sc1nnc(C2CC2)n1-c1ccccc1)C(=O)N1CCCC1 (stereo not given)	.	1.7%	.	.	.
CCCCOc1ccc(C(=O)Nc2ccncc2)cc1	1.4%	-0.7%	-5.9%	?	7.94µM*
CCn1c(CSCc2ccc(C)cc2)n[nH]c1=S	-7.7%	-4.8%	.	5.62µM*	3.55µM*
N#Cc1c(N)sc(=S)c2c1CCCCC2	5.01µM*	21.2µM*	?	-15.3%	-4.0%[0.365 µM]
COC(=O)c1cc(OC)c(OC)cc1N=CC1=C(O)CC(C)(C)CC1=O	15.6%	3.7%	1µM*	-0.8%	2.4%
Cc1ccccc1NC(=O)COC(=O)CCc1ccccc1	8.6%	5.97µM*	-1.2%	1.9%	-9.3%
CCN(CC)S(=O)(=O)c1ccc2c(c1)nc(SC(C)C(N)=O)n2-c1ccc(OC)cc1 (stereo not given)	-8.3%	-3.2%	15.8µM*	0.2%	-7.6%
CC(=O)Nc1ccc(C(=O)N2CCCC(c3cc(C(=O)NCc4cccnc4)no3)C2)cc1 (stereo not given)	.	-11.5%	.	.	.
O=C(CCCn1c(=S)[nH]c2cc3c(cc2c1=O)OCO3)N1CCN(c2ccc(F)cc2)CC1	14.5%	-6.4%	3.9%	7.94µM*	?
CNc1cncc(-c2ccc(CN3CCOCC3)cc2)n1	.	-10.6%	.	.	.
Cc1nc(C(=O)NNC(=O)c2ccc(Cl)cc2)c(C(F)(F)F)o1	13.4%	-5.4%	.	11.2µM*	?
CN(C(=O)c1ccccc1)c1ccc(OCC(=O)NC2CCS(=O)(=O)C2)cc1 (stereo not given)	4.2%	-2.0%	14.1µM*	20.5%	2.2%
CS(=O)(=O)N(CC(=O)N1CCC(C(N)=O)CC1)c1cc(C(F)(F)F)ccc1Cl	14.3%	-10.1%	2.8%	-4.1%	5.9%
COc1ccc(-n2c(-c3ccc(Br)cc3)nc(=S)c3c2CCCC3)cc1	22.0%	-16.6%	?	7.94µM*	10µM*
COc1cccc(OCCn2cc(/C=N/NC(=O)c3ccncc3)c3ccccc32)c1	-0.9%	-6.4%	3.7%	?	10µM*
O=C(CCc1c[nH]c2ccccc12)N1CCN(S(=O)(=O)c2ccc(F)cc2)CC1	.	1.1%	.	.	.
SMILES	Sfp inh	PLK1 PBD block	ALDH1A1 inh	RORg inh	VP16 counter
C/C(=N\Nc1cc(N2CCOCC2)nc(C)n1)c1cccc([N+](=O)[O-])c1	-7.5%	0.6%	?	-7.9%	-1.5%
C(=N\Nc1ccccn1)/c1ccc(N2CCOCC2)cc1	39.8µM*	-18.2%	?	?	-29.5%
CC(=O)Nc1nnc(-c2ccc(Cl)s2)o1	-17.6%	-13.8%	?	3.55µM*	5.62µM*
Cc1ccccc1Nc1nc(-c2sc(NC(=O)c3ccco3)nc2C)cs1	14.1µM*	-20.5%	20µM*	?	-1.9%
COc1cccc(Cn2c(=O)c(C)nc3cnc(N(C)C)nc32)c1	-7.7%	.	?	-18.7%	-2.2%
COc1cccc(CN(C)CCCn2cnc3c(SC)ncnc32)c1	.	-2.5%	.	.	.
CCC(C)(C)NC(=O)c1cccc(NC(=O)C(C)C)c1	7.0%	21.2µM*	7.8%	19.2%	-0.1%
CC(=O)NC12CC3CC(C1)CC(C(=O)N(C)CC(=O)Nc1ccccc1Cl)(C3)C2	.	-10.2%	.	.	.
Cc1cccc(CN2CCN(C(=O)CCl)CC2)c1	3.3%	-2.0%	0.316µM*	-46.2%	-13.0%
COC(=O)c1ccc(C(=O)Nc2nnc(-c3cccnc3)o2)cc1	14.7%	.	-1.5%	2.51µM*	2.82µM*
COc1ccc(OC)c(NC(=S)NC(=O)c2ccc(Br)o2)c1	9.7%	-3.4%	.	3.98µM*	?
Cc1ccc(NC(=S)N(C)N)cc1Cl	-13.9%	-3.5%	-8.4%	?	5.2%[10 µM]
O=C(/C=C/c1ccc(S(=O)(=O)N2CCOCC2)cc1)NCc1ccccc1Cl	24.4%	3.9%	8.91µM*	-0.1%[10 µM]	-10.4%
Fc1ccc2[nH]c3c(NCc4ccccc4)ncnc3c2c1	?	-8.1%	.	?	5.62µM*
Cc1ccc(NC(=O)C2(C)CCN2CCc2ccccc2)cc1 (stereo not given)	.	4.2%	.	.	.
CCC/C=C1/CCCOC(C(=O)NCCOC)(C(F)(F)F)C1 (stereo not given)	3.6%	.	.	-4.6%	-17.3%
CC(=O)Nc1ccc(NC(=O)CSc2nnc(-c3ccc4c(c3)OCO4)o2)cc1	.	3.4%	.	.	.
CCN(CC)C(=O)C1CCCN(c2ccc([N+](=O)[O-])cc2[N+](=O)[O-])C1 (stereo not given)	1.9%	-0.6%	-5.6%	14.9%	?
CCN(CC)S(=O)(=O)c1cc(C(=O)Nc2cc(C)on2)c(Cl)cc1Cl	14.8%	-9.6%	.	57.1%	-6.0%
CCc1cccc(N(C(=O)c2csnn2)C(C(=O)NC(C)(C)C)c2ccncc2)c1 (stereo not given)	-2.1%	26.7µM*	2.4%	15.0%	-1.3%
c1ccc2c(c1)oc1c(NCCN3CCOCC3)ncnc12	7.6%	-8.1%	19.9%	3.8%	5.2%
CCOC(=O)/C(=C\c1c[nH]c2ccccc12)NC(C)=O	3.5%	21.2µM*	?	9.4%	3.6%
O=C(O)c1cccc(N2C(=O)C3C4C=CC(C4=C(c4ccccc4)c4ccccc4)C3C2=O)c1 (stereo not given)	35.5µM*	29.9µM*	-3.4%	?	2.6%
Cc1cc(NC(=O)CSc2nnc(-c3ccccc3)n2C)no1	1.3%	23.8µM*	3.1%	1.2%	-6.9%
